High-throughput results (PubChem BioAssay)
TSHR antagonist = blocks TSH signaling through the human TSH receptor; activity change, negative = inhibition, % at 11.5 µM; TSHR-expressing cells, TSH-stimulated cAMP HTRF, 2 h; hits give low values; actives 0.2% (n = 330,000); P16473; AID 504810;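 active = activity change below a set negative limit, meaning inhibition stronger than a set level, cut at about -70% in these data; inconclusive = activity change between two set negative limits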; note: % is set by controls: 0 for no effect and ±100 for the full control effect
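Freshly harvested TSHR cells receive pin-tooled compound, then EC80 TSH at 4nM final. After 2 hours at 37 deg C, antibody in lysis buffer and cAMP-d2 are added; 30 minutes at ambient temperature precede the HTRF read.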
Six1-Eya2 blk = blocks human Six1 binding to Eya2; Q15475+O00167; AlphaScreen GST-Six1/His-Eya2 binding, biochemical; hits give low values; activity change, % (no concentration beside the values); actives 0.56% (n = 360,000); note: % is set by controls: 0 for no effect and ±100 for the full control effect
Target sequence (O00167 whole entry, looked up): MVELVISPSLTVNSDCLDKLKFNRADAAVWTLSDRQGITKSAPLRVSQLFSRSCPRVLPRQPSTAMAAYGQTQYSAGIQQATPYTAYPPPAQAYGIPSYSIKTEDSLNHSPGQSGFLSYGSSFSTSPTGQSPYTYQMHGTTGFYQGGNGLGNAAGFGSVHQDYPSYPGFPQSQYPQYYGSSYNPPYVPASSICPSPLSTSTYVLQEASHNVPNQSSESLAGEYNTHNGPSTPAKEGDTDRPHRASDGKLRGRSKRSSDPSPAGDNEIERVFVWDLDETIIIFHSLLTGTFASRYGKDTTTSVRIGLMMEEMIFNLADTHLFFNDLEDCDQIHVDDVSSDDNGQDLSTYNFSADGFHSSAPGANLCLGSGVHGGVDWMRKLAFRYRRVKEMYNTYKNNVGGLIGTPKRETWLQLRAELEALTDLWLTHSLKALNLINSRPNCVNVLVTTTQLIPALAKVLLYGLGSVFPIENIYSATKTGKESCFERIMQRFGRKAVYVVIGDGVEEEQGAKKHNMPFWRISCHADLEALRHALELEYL
Target sequence (Q15475 whole entry, looked up): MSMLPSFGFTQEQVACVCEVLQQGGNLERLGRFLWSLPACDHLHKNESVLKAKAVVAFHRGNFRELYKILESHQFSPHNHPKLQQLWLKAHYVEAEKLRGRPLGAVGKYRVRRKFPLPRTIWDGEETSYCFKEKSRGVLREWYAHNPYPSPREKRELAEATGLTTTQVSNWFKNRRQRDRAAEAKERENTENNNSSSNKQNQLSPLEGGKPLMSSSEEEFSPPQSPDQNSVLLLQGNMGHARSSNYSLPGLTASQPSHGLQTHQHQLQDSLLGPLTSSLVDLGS
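AlphaScreen luminescence read after one hour at 37 °C in darkness. Pin-transferred compounds met GST-Six1 and His-Eya2 protein (5X stock 250 nM/500 nM) plus glutathione donor and Ni-chelate acceptor beads (5X, 50 ug/mL).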
Chronic BCR inh = inhibitors of chronic active B-cell receptor signaling. ABC-DLBCL IkBa-CBG/CBR reporter, luminescence ratio, 4 h. Potency, µM (series often up to 46.1 µM), for the others: at the highest dose activity change, negative = inhibition, usual class: inhibitors. actives 0.05% (n = 340,000); active = well fitted inhibition curve with a large enough effect in the signal ratio, with a control signal flat, not every such curve was filed as active; inconclusive = small, poorly fitted or top-dose-only effect, or effect the other way, or a change in a side signal; the % refers to the signal ratio;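 note: potency is the fitted concentration of half-maximal effect; plate controls were basal doxycycline-induced cells for no effect and cells given 10 µM MG132 for full effect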
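Concentration-response series (up to 46 uM) were applied to TMD8 dual-reporter cells for 4 h at 37C with doxycycline. Green/red ratio, after filter-overlap correction, defined %Activity; red signal alone was normalised to basal cells and zero luminescence.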
CtBP-E1A blk = blocks the CtBP interaction with E1A; actives 0.49% (n = 340,000); AlphaScreen GST-E1A/His-CtBP binding, 1536-well; hits give low values; activity change, % (concentration not given with the values); note: % is set by controls: 0 for no effect and ±100 for the full control effect
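AlphaScreen with 125 nM GST-E1A and 125 nM His-CtBP (5X stocks) in Tris pH 8.0, 300 mM NaCl, BSA, Tween 20, TCEP. Compounds preincubated 2 h at 37 deg C, then glutathione donor/nickel acceptor beads added for 1 h at 37 deg C in dark.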
S-ASM inh = inhibitors of human secretory acid sphingomyelinase; P17405; placental ASM, HMU-PC fluorogenic substrate, 60 min; Potency, µM (top dose mostly 57.5 µM), for inactives: at the top dose activity change, negative = inhibition, hits mostly inhibitors; actives 0.006% (n = 340,000); active = well fitted inhibition curve with a large enough effect; inconclusive = small, poorly fitted or top-dose-only effect; inactive = no such curve, though single readings can be large or run the other way; note: potency is the fitted concentration of half-maximal effect
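HMU-PC0 cleavage (9 uM final) by human placental ASM, 60 min at 37 °C following 10 min compound exposure at RT; stopped at pH 10, fluorescence Ex 386/Em 447 nm.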
Numbers without * were called inactive; u = inconclusive; x = not tested or not shown. A selection: hits, their analogues and other compounds. The true share with any hit is near 0.85%. Cut-off read from the data, not from the text of the source, unless noted: active = activity change below about -65%; inconclusive = mostly about -30% to -63%; inactive = weaker than that.

SMILES	TSHR antagonist	Six1-Eya2 blk	Chronic BCR inh	CtBP-E1A blk	S-ASM inh
CC(=O)N1c2ccc(S(=O)(=O)NCCC(=O)Nc3ccc(C)c(Cl)c3)cc2CC1C (stereo not drawn)	-2.2	1.2	1.9%	1.1	-1.9%
COc1ccccc1N=Nc1ccc(O)c2ncccc12	-3.9	-69.6*	-8.3%	x	-3.2%
Cc1cccc(C)c1OCCCn1ccnc1	-130.0*	-1.4	-0.5%	x	7.8%
O=C(NCCCn1ccnc1)C(=O)NCC1OCCN1S(=O)(=O)c1ccc(F)cc1 (stereo not drawn)	5.5	-76.6*	3.1%	-73.3*	9.5%
O=[N+]([O-])c1cc2oc3c(c2c(C=NCc2ccccc2)c1O)CCCC3	-34.6	-16.0	0.3%	3.1	-6.1%
O=[N+]([O-])c1cc(Cl)cc(/C=N/Nc2nc3ccccc3s2)c1O	-37.8	-13.9	u	x	-4.2%
S=C(NN=C(c1ccccc1)c1ccccn1)N(Cc1ccccn1)Cc1ccccn1	x	-94.0*	x	3.7	-1.7%
O=C(N/N=C/c1ccccn1)c1cc(C2CC2)[nH]n1	5.7	u	u	-68.4*	1.3%
COc1ccccc1N1CCN(Cc2cc(Br)c(O)c3ncccc23)CC1	-6.2	-91.7*	u	-84.6*	-0.4%
CN(C)c1ccc(N=C/C=C2\N(C)c3ccccc3C2(C)C)cc1	-20.0	-65.8*	u	u	-22.0%
O=C(NC1CC(=O)N(c2ccc(F)cc2)C1)c1ccco1 (stereo not drawn)	x	x	8.4%	x	x
C=CCNc1nc(NCc2ccc(N(C)C)cc2)c2sc(-c3ccccc3)cc2n1	x	-72.7*	x	-77.1*	x
CCOc1ccc2nc(NC(=O)c3ccccn3)sc2c1	-9.1	u	u	u	-11.6%
Oc1c(C(c2ccccc2)N2CCOCC2)sc2nc(-c3ccco3)nn12 (stereo not drawn)	x	x	-4.3%	x	x
Cc1onc(-c2ccccc2)c1NC(=O)N(Cc1ccccc1)C(C)C	-117.3*	3.3	8.5%	x	-2.6%
COc1ccccc1CNC(=O)C(=O)NCC(c1ccco1)S(=O)(=O)c1cccs1 (stereo not drawn)	x	x	-17.3%	x	x
Nc1nc2ccc(C(=O)NCCOC(=O)C3CCCCC3)cc2s1	-17.5	-77.1*	u	x	0.3%
O=c1ccc(-c2ccc([N+](=O)[O-])cc2)nn1-c1ccccc1	-2.6	-2.2	-8.9%	3.4	-2.7%
CC(C)(C)OC(=O)NCCc1nnc(SCc2ccccc2Cl)o1	-7.6	5.6	-4.1%	-6.0	-3.1%
CC[C@@H](C(=O)[C@@H](C)[C@@H](O)[C@H](C)CCc1ccc(C)c(O)c1C(=O)O)[C@H]1O[C@](CC)([C@H]2CC[C@](O)(CC)[C@H](C)O2)C[C@@H]1C	-84.2*	3.3	u	4.0	8.2%
COc1cccc(/C=N/Nc2ncnc3scc(-c4ccccc4)c23)c1O	7.4	-92.6*	u	-4.6	-23.2%
O=C(NCc1ccccc1Cl)c1ccc2c(c1)N(Cc1ccccc1)C(=O)c1ccccc1S2	x	x	-12.2%	x	x
Cn1nc(C(=O)Nc2ccc3c(c2)OCO3)c2ccccc2c1=O	2.4	u	-1.8%	-85.9*	-6.7%
COc1cccc(/C=C/C(=O)OCC(=O)Nc2cccc(S(=O)(=O)NC3=NCCCCC3)c2)c1	4.1	-17.3	1.3%	-76.3*	-12.9%
NCc1csc(Nc2cc(Oc3ccccc3)ncn2)n1	x	u	x	-76.9*	x
SMILES	TSHR antagonist	Six1-Eya2 blk	Chronic BCR inh	CtBP-E1A blk	S-ASM inh
Cc1ccc([N+](=O)[O-])cc1S(=O)(=O)N1CCn2cccc2C1c1ccccc1F (stereo not drawn)	x	x	6.6%	x	x
COc1cccc(CNC(=O)CSc2ccc(-c3ccco3)nn2)c1	6.3	-6.5	15.6%	-8.3	-2.2%
Cc1ccc(NC(=O)CSc2nnc3[nH]c(=O)cc(-c4ccccc4)n23)cc1Cl	x	x	5.9%	x	x
COc1ccc(/C=N/Nc2nccnc2Cl)c(OC)c1	-2.5	-0.4	u	x	11.7%
Cc1cc(C(=O)NNC(=S)NC(=O)/C=C/c2ccccc2Cl)n[nH]1	14.8	-90.8*	15.3%	-98.9*	-3.0%
Cc1ccn2c(Nc3ccccc3)c(-c3ccccn3)nc2c1	-8.8	-73.7*	u	-78.3*	11.3%
